From PubChem BioAssay
PAFAH1B3 inh = PAFAH1B3 enzyme inhibitors, primary screen, biochemical, fluorescence polarization, human; recombinant PAFAH1B3, FP-rhodamine probe; AID 492972, 2010; inhibition, % at 3.39 µM; 0.28% of 340,000 active;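 active = inhibition above the screen-wide average of all tested compounds plus 3 SD, cut at about 25% in these data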;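 note: 0% = enzyme with DMSO only and 100% = wells lacking PAFAH1B3 protein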
PAFAH2 inh = PAFAH2 enzyme inhibitors, primary screen, biochemical, fluorescence polarization, human; Platelet-activating factor acetylhydrolase 2, cytoplasmic (Homo sapiens), Q99487; recombinant PAFAH2, FP-rhodamine activity probe; inhibition, % at 3.39 µM; 0.99% of 340,000 active;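 active = inhibition above the mean over all tested compounds plus 3 SD, cut at about 30% in these data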;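 note: inhibitors block probe labeling of enzyme so polarization drops; 0% = enzyme with DMSO and 100% = wells lacking PAFAH2 protein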
LYPLA2 inh = LYPLA2 inhibitors, primary screen, counter-screen for PME1 inhibitor project, biochemical, fluorescence polarization, FP-Rh probe ABPP. 0.38% of 320,000 active. inhibition, % at 5.9 µM. Acyl-protein thioesterase 2 (Homo sapiens), O95372. AID 2177, 2009. recombinant LYPLA2;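 active = inhibition above the screen-wide mean plus 3 SD, limit set per campaign, cut at about 26% in these data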;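 note: 0% = LYPLA2 with DMSO and 100% = wells lacking LYPLA2 enzyme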
pPAFAH FP inh = pPAFAH enzyme inhibitors, primary screen, biochemical, fluorescence polarization, human; inhibition, % at 3.39 µM; recombinant pPAFAH, FP-rhodamine probe fluorescence polarization; 1.5% of 330,000 active; AID 463082, 2010;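 active = inhibition above the mean inhibition across the screen plus 3 SD, cut at about 25% in these data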;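 note: inhibitors block binding of the rhodamine activity-based probe so polarization drops; 0% = enzyme with DMSO and 100% = wells lacking pPAFAH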
Target sequence (Q13093 whole entry, looked up): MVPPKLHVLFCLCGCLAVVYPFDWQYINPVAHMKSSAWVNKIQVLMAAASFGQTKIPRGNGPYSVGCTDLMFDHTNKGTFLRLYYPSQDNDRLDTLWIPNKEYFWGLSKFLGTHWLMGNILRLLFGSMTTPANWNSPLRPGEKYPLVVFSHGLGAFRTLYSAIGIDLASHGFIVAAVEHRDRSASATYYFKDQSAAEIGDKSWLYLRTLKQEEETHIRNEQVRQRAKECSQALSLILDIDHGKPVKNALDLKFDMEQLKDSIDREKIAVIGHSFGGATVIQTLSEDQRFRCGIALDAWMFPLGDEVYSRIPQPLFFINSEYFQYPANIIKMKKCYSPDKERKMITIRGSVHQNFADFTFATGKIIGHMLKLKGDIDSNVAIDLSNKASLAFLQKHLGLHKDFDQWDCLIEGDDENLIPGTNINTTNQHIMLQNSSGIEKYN
LYPLA1 inh = LYPLA1 inhibitors, primary screen, counter-screen for PME1 inhibitor project, biochemical, fluorescence polarization, FP-Rh probe ABPP. Acyl-protein thioesterase 1 (Homo sapiens), O75608. recombinant LYPLA1. inhibition, % at 5.9 µM. 0.16% of 320,000 active. AID 2174, 2009;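 active = inhibition above the mean of all tested compounds plus 3 SD, set per campaign, cut at about 14% in these data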;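 note: inhibitors block serine hydrolase probe labeling of LYPLA1 so polarization falls; 0% = enzyme with DMSO and 100% = wells lacking LYPLA1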
PAFAH1B2 FP inh = PAFAH1B2 enzyme inhibitors, primary screen, biochemical, fluorescence polarization, human. Platelet-activating factor acetylhydrolase IB subunit alpha2 (Homo sapiens), P68402. recombinant PAFAH1B2, FP-rhodamine activity probe. inhibition, % at 3.39 µM. 1.2% of 340,000 active. AID 492953, 2010;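 active = inhibition above the mean of all tested compounds plus 3 SD, cut at about 24% in these data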;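 note: 0% = enzyme with DMSO and 100% = wells lacking PAFAH1B2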
Numbers without * were called inactive; / = no result shown. Hits are enriched below; roughly 2.9% of the tested compounds scored in any of these assays.

SMILES	PAFAH1B3 inh	PAFAH2 inh	LYPLA2 inh	pPAFAH FP inh	LYPLA1 inh	PAFAH1B2 FP inh
Cc1cc(C)cc(NC(=O)CSc2nc(=O)n3cc(C)ccc3n2)c1	2	9	7	25*	5	4
Cc1cc(NCCN2CCOCC2)n2nc(C)c(-c3ccc(Cl)cc3)c2n1	3	5	11	28*	2	1
COc1ccc(CNc2oc(COc3ccc(Cl)cc3)nc2C#N)cc1	-4	-6	-16	-4	-9	28*
COc1ccc(CNc2ccc(N3CCOCC3)cc2)cc1	4	-5	6	-1	-1	4
Nc1c(C(=O)OCC(=O)Nc2ccc(Cl)cc2[N+](=O)[O-])[nH]c(=O)[nH]c1=O	2	-4	4	33*	1	1
CCOc1ccc2c(c1)C(C)=CC(C)(C)N2C(=O)Nc1ccccc1	5	-8	3	7	3	6
CCCCn1c(N)c(C(=S)NC(=O)CC(C)(C)C)c(=O)n(C)c1=O	4	-2	-3	-2	3	27*
CCn1c(CSCc2ccc(F)cc2)nnc1SCC(=O)NCc1ccccc1	2	0	6	4	-3	30*
O=C(/C=C/c1ccco1)NC(=S)Nc1ccccc1O	/	/	-12	23	-6	/
COC(=O)c1ccc(NS(=O)(=O)c2ccc(OC)cc2)cc1	0	3	-3	3	0	2
O=S(=O)(c1ccc(Br)cc1)N1CCN(Cc2ccco2)CC1	10	3	-5	-5	-6	26*
COc1ccc(CC(=O)OCC(=O)NC2CCCCCC2)cc1OC	5	28	/	/	/	4
Cc1ccc(CN2[C@@H](CC3CCCCC3)COCCS2(=O)=O)cc1	5	-2	-1	2	-4	31*
Cc1c(Cc2ccccc2)sc(N)c1C(N)=O	/	/	7	28*	1	/
COc1cccc(/C=N/NC(=O)c2oc3nc(-c4ccccc4)cc(-c4ccco4)c3c2N)c1	2	4	-15	17	-11	4
COc1ccc(C(=O)Nc2ccc(NS(=O)(=O)c3ccccc3)cc2)cc1OC	3	2	-5	33*	-5	1
O=C(Nc1cccc2ccccc12)c1cccc(F)c1	3	-3	/	/	/	3
Cc1cccc(C(=O)O/N=C(\c2ccccc2)c2cccnc2)c1	3	72*	6	30*	4	14
NC(=O)COC(=O)c1ccc2c(c1)S(=O)(=O)c1ccccc1C2=O	-1	-10	4	2	2	-2
CN(Cc1nc2ccccc2c(=O)[nH]1)C(=O)c1cccc(S(=O)(=O)N2CCc3ccccc32)c1	6	4	/	2	/	2
CCCNC(=O)c1ccc(-c2nn(C)c(=O)c3ccccc23)cc1	3	2	0	32*	-4	2
O=C(Oc1ccc(OC(=O)c2ccco2)c(S(=O)(=O)c2ccc(Br)cc2)c1)c1ccco1	12	10	-3	1	-3	45*
COCCN(C(=O)COC(=O)/C(=C/c1ccccc1)NC(C)=O)c1c(N)n(Cc2ccccc2)c(=O)[nH]c1=O	8	-2	/	/	/	-2
COc1cccc(-c2nc3ccc(C(=O)N4CCCC(O)C4)cc3o2)c1 (stereo unspecified)	-1	-4	0	2	4	-1
O=C1NC[C@@H](c2ccccc2)OC(=O)[C@@H](Cc2ccc(F)cc2)C/C=C\C[C@@H]1CC(=O)N(CCO)Cc1ccccc1	-3	11	/	26*	/	64*
SMILES	PAFAH1B3 inh	PAFAH2 inh	LYPLA2 inh	pPAFAH FP inh	LYPLA1 inh	PAFAH1B2 FP inh
CCCCN(CC)C(=O)Cc1c(C(=O)O)[nH]c2ccc(Cl)cc12	-1	1	4	-3	-1	50*
O=C(N/N=C/c1ccc(Cl)cc1)c1ccc2c(c1)OCO2	7	4	0	0	-5	6
O=C(Nc1nnc(CCc2ccccc2)s1)c1cccc(F)c1	12	10	-6	-3	0	25*
O=C(/C=C/c1ccc(O)c(O)c1)OC(Cc1ccc(O)c(O)c1)C(=O)O (stereo unspecified)	10	8	2	6	0	5
CN1CCN(CC(=O)n2c3c(c4ccccc42)CCCC3)CC1	15	1	0	7	-2	5
COc1ccc(O)c(/C=N/NC(=O)c2ccc(CSc3nc(C)cc(C)n3)cc2)c1	9	1	2	27*	0	16
CCN(CC)c1ccc(N=Cc2ccc(N(CC)CC)cc2O)cc1	4	-1	-5	29*	0	1
Cc1cccc(NC(=O)CSc2nnc(-c3ccco3)c(-c3ccco3)n2)c1	10	25	/	/	/	7
COc1ccccc1Nc1nc2ccccc2n1C	0	3	5	28*	3	-1
COc1ccc2c(c1)c(CC(=O)OCC(N)=O)c(C)n2C(=O)c1ccc(Cl)cc1	5	-10	-2	25*	-2	2
O=C1CC(c2ccccc2)=NN1c1nc(-c2ccccc2)cs1	18	66*	-16	28*	-14	8
O=C(c1ccccc1F)N1CCN(Cc2cccc(Cl)c2)CC1	3	6	1	29*	3	4
NC(=O)C1CC(=O)N(CCc2ccc(F)cc2)C1 (stereo unspecified)	6	-1	1	1	-3	5
COc1ccc(NC(=O)C23CC4CC(CC(Cl)(C4)C2)C3)cc1S(=O)(=O)N1CCOCC1	7	1	/	7	/	27*
COc1ccc(Cn2c(C)nc3c(c2=O)c2nc4ccccc4nc2n3Cc2ccco2)cc1	-2	12	/	/	/	-1
COc1cc(-c2nc(-c3ccccc3)c(-c3cccs3)[nH]2)cc(OC)c1OC	9	4	0	19	-4	4
CCN(CC)C(=O)c1sc(N2C(=O)Nc3ccccc3N2O)c(C(=O)OC)c1C	1	-1	7	1	2	2
Oc1cccc(/C=N/Nc2cccc3cccnc23)c1	14	13	/	/	/	7
O=[N+]([O-])c1ccc(SCCc2ccccn2)cc1	6	2	4	-2	1	9
COc1ccc(C)cc1NC(=O)C1CCCN(S(=O)(=O)c2cccs2)C1 (stereo unspecified)	13	8	2	6	-5	1
C=CCn1c(SCC(=O)N(CC)C2CCS(=O)(=O)C2)nc2sc3c(c2c1=O)CCC3 (stereo unspecified)	-1	-2	1	2	-2	0
